# Results reported in PubChem BioAssay AID620 (Sanford-Burnham Center for Chemical Genomics, 2007).
# The campaign covered roughly 87,000 compounds. About 360 (0.41%) were called active. The list comes from a sample in which actives are over-represented; it also holds similar structures and randomly drawn compounds. A number with no mark means an inactive call. Rule as the data show it: active = cytotoxicity above about 50%; inactive = the rest.
# Test: HT1080 cell viability loss – fluorescence readout (AID 620);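 also: cells exposed to compound overnight then 4 h with Alamar Blue; 0% = vehicle DMSO and 100% = killing control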
# Conditions: at 10 µM, stronger effect = higher value
row,Compound,cytotoxicity
1,CCC(=O)Nc1ccc(NC(=O)c2cc3ccccc3o2)cc1,-1.5%
2,Cc1ccc(C2C(C(=O)O)c3ccccc3C(=O)N2C)o1 (configuration not stated),3.3%
3,COc1ccc(C(c2nnnn2C2CCCC2)N2CCN(C3CCCC3)CC2)cc1OC (configuration not stated),-1.8%
4,COc1ccccc1NC(=S)NNC(=O)c1ccc(Cl)cc1Cl,-4%
5,Cn1c(=O)c2c(nc(CN3CCN(c4ccccc4)CC3)n2CCN2CCOCC2)n(C)c1=O,8.9%
6,COc1ccc(-c2cc(-c3cccs3)c(C#N)c(SCC(=O)NCc3ccco3)n2)cc1,55.1% (active)
7,CCC1=Nc2cc(C(=O)NCCCOC)ccc2Sc2ccccc21,68.1% (active)
8,O=S(=O)(C/C(=C/CO)S(=O)(=O)c1ccccc1)c1ccccc1,51.2% (active)
9,Cc1ccc2nc3sc(C(=O)N4CCOCC4)c(N)c3cc2c1,55.8% (active)
10,O=C(Nc1cccc(NC(=O)c2cccnc2Cl)c1)c1ccco1,-4%
11,COC(=O)c1cc2ccsc2n1Cc1nc(-c2ccc(OC)cc2)oc1C,-11.4%
12,CC(=O)N1[C@H](Cc2ccccc2)C=C[C@]1(C)C(=O)NCc1ccc(C)o1,-2.9%
13,COc1ccc(OC)c(S(=O)(=O)n2nc(-c3ccccc3)cc2N)c1,-6.1%
14,Cc1nn(-c2ccccc2)c2sc(C(=O)OCN3C(=O)c4ccccc4C3=O)cc12,-4%
15,CN(C)CCNS(=O)(=O)c1ccc(Cl)cc1,-7.5%
16,O=C1c2ccccc2OC2(C=Cc3ccccc3O2)N1Cc1ccccc1 (configuration not stated),15.6%
17,CCCOC(=O)c1[nH]c2c(c1C)C(=O)CC(c1cccs1)C2 (configuration not stated),66.7% (active)
18,COc1ccc(-c2nnc3n2N=C(c2ccccc2)CS3)cc1OC,-10.6%
19,CCOC(=O)c1ccc(NC(=O)CC2C(=O)N(c3ccc(F)cc3)C(=O)N2CCC(C)C)cc1 (configuration not stated),4.5%
20,Cc1ccsc1C1NC(=O)c2c(sc3c2CCN(C)C3)N1 (configuration not stated),9.6%
21,Cc1cc(C)c2nc(SCC(=O)Nc3ccccc3N3CCOCC3)c(C#N)cc2c1,4.9%
22,CN(CC(=O)NC1CCCCCCC1)S(=O)(=O)c1cccc2cccnc12,-11.8%
23,COc1ccc(OC)c(Nc2cc(-c3ccccc3)nc(N)n2)c1,56.1% (active)
24,CCOc1ccccc1C1CC(=O)NC2=C1C(=O)CCC2 (configuration not stated),11.2%
25,COCCOC(=O)c1[nH]c2c(c1C)C(=O)CC(c1ccc(N(C)C)cc1)C2 (configuration not stated),-0.7%
26,O=C(NCCc1c[nH]c2ccccc12)c1cnc2sccn2c1=O,-1.9%
27,Cc1nnc(Sc2nc3c(c(=O)[nH]c(=O)n3C)n2Cc2ccccc2Cl)s1,1%
